Where “and” joins values, the source holds several entries; their conditions need not be identical. Equal values may be shown once. Results filed as inconclusive are left out. A call without a number means that no potency is given here. Calls of active or inactive are those of the source. The call rests on the fitted dose curve; in most records, active means well fitted cell-killing curve with a large enough effect; inconclusive means small, poorly fitted or top-dose-only effect; inactive means no such curve, though single readings can be large or run the other way.
Potency means the concentration at half of the fitted maximal effect.

This assay is described as follows: qHTS of pediatric cancer cell lines to identify multiple opportunities for drug repurposing: Primary screen for SK-N-SH cells (AID 1347098). Further: nearly all actives have a fitted effect of over 65% in size. The following applies: SK-N-SH viability, CellTiter-Glo luminescence, 48 h; series mostly up to 57 µM. The source says:
Drug repurposing or repositioning has been offered as a strategy for drug development in oncology programs. This approach has special potential for childhood cancers and other rare or orphan diseases, where the expected return on new drug development has been a disincentive to pharmaceuticals.
In this project we exploit the poly-pharmacology of drugs to discover new indications via phenotypic screening of a panel of 19 well-characterized cell lines derived from solid tumors seen in children and adolescents. The goal is to identify approved drugs with previously unrecognized anticancer properties that has the potential to reveal new mechanisms and biological processes involved in carcinogenesis or drug resistance. We employed a titration-based paradigm (quantitative high-throughput screening or qHTS), where all compounds were tested at multiple concentrations for their effect on cell viability. Concentration-response curves (CRCs) were derived directly from the primary screen, and both potency and efficacy values were used to identify compounds with robust bioactivity profiles. We screened the NIH Chemical Genomics Center (NCGC) Pharmaceutical Collection (NPC) and Mechanism Interrogation Plate (MIPE) small molecule collections of approved and investigational compounds against these cell lines; and measured metabolically active cells after 48 hours of compound treatment as a proxy for cell viability.
Assay Submitter: Nathalia J. Martinez, National Center for Advancing Translational Sciences, National Institutes of Health, Rockville, MD, USA; email: natalia.martinez@nih.gov
[1] Shen, M et al. Quantitative high-throughput phenotypic screening of pediatric cancer cell lines identifies multiple opportunities for drug repurposing. Oncotarget 2017 Dec 19;9(4):4758-4772. PMID 29435139.
The cells were obtained from University of North Carolina (UNC), Pediatric Preclinical Testing Program (PPT), and Coriell Institute (CI).
qHTS cell viability assay:
Cells were assayed in growth media at a density of 500-1,000 cells/well. Five microliters of cells were dispensed into 1,536-well, white, solid-bottom, TC-treated plates (Greiner Bio One) using a multidrop dispenser and incubated at 37 degrees C, 5% CO2, under a humidified atmosphere for 5 hours. Twenty-three nanoliters of compounds and controls (neutral control DMSO or positive control bortezomib at final concentration of 2.3 µM) were subsequently transferred by Kalypsys pintool. For primary screens, the MIPE collection was tested at 11-point dilutions (final concentrations range from 0.78 nM to 46 µM) and the NPC collection at 8-point dilutions (final concentrations range from 0.59 nM to 46 µM). Compounds tested in follow-up screens were assayed at 11-point dilutions. Cells were incubated for 48 hours, followed by addition of 3 µL of CellTiter-Glo (Promega). After a 15 min incubation at room temperature, samples were analyzed for luminescence intensity using a ViewLux High-throughput CCD imager equipped with clear filters.
Background: In qHTS, concentration-response curves come from the screen itself.
Take `Cc1ncc(CNC(=O)N(CCCl)N=O)c(N)n1`: the Potency result is “inactive”.
The figure for `C[C@@H]1O[C@@H](O[C@H]2C[C@@H](O)[C@]3(CO)[C@H]4[C@H](O)C[C@]5(C)[C@@H](C6=CC(=O)OC6)CC[C@]5(O)[C@@H]4CC[C@]3(O)C2)[C@H](O)[C@H](O)[C@H]1O` is 152 nM (active) and 344 nM (active); for `c1ccc2c(c1)OCC(C1=NCCN1)O2` (stereo not given) it is 13.7 µM (active); for `C#CCOC(C(=O)OCCN(C)C)(c1ccccc1)c1ccccc1` it is “inactive”.
`Cc1sc2c(c1C)C(c1ccc(Cl)cc1)=N[C@@H](CC(=O)OC(C)(C)C)c1nnc(C)n1-2`: the Potency is 2.41 µM (active).
The entry for `c1ccc(C2CC2)c(OCC2=NCCN2)c1` is “inactive”; for `O=c1oc2ccccc2c(O)c1C(CC(O)c1ccc(-c2ccc(Br)cc2)cc1)c1ccccc1` (stereo not given) it is “inactive”; for `CC(CCc1ccccc1)NC(C)C(O)c1ccc(O)cc1` (stereo not given) it is “inactive”.
`CC[N+]1(C)CCCC(OC(=O)C(O)(c2ccccc2)c2ccccc2)C1` (stereo not given): the Potency entry is “inactive”.
The entry for `Cn1cc(C2=C(c3cn(C4CCN(Cc5ccccn5)CC4)c4ccccc34)C(=O)NC2=O)c2ccccc21` is “inactive”; for `NCC1(CC(=O)O)CCCCC1` it is “inactive”; for `Oc1ccc(Cl)cc1Cc1ccccc1` it is 35.8 µM (active) and 17.2 µM (active).
Regarding `CC(C)=CCOc1c2occc2cc2ccc(=O)oc12`, the Potency result was “inactive”.
On to `Cn1c(CCCC(=O)O)nc2cc(N(CCCl)CCCl)ccc21`, for which the Potency entry was “inactive”.
The result for `Oc1ccccc1-c1ccccc1` reads “inactive”.
The result for `CCCC(C)(COC(N)=O)COC(=O)NC(C)C` (stereo not given) reads “inactive”.
The result for `NN=C(N)N` reads “inactive”; that for `CNC(=O)c1ccc(N2C(=S)N(c3ccc(C#N)c(C(F)(F)F)c3)C(=O)C23CCC3)cc1F`, 19.2 µM (active); that for `CCN(C(C)=O)c1cccc(-c2ccnc3c(C#N)cnn23)c1`, “inactive”.
Take `CC(C)(N)Cc1ccc(Cl)cc1`: the Potency result was “inactive”.
Take `CC[C@@H](CO)NC(=O)[C@@H]1C=C2c3cccc4c3c(cn4C)C[C@H]2N(C)C1`: the Potency result was “inactive”.
The entry for `NCC(O)c1ccc(O)cc1` (stereo not given) is “inactive”; for `Clc1cccc(N2CCNCC2)c1` it is “inactive”; for `CC1OC(C)OC(C)O1` (stereo not given) it is “inactive”.
The entry for `CCOC(=O)C1(c2ccccc2)CCN(CCC(C#N)(c2ccccc2)c2ccccc2)CC1` is “inactive”; for `C[C@]12CCC(=O)C(O)=C1CC[C@@H]1[C@@H]2CC[C@]2(C)C(=O)CC[C@@H]12` it is “inactive”; for `CCOP(=S)(OCC)Oc1cc(C)nc(C(C)C)n1` it is “inactive”.
For `CC(C)(C)CC(C)(C)c1ccc(O)cc1`, the Potency is 25 µM (active).
Take `O=C1NCN(c2ccccc2)C12CCN(CC1COc3ccccc3O1)CC2` (stereo not given): the Potency result is “inactive”.
The result for `O=C(O)C(=O)c1cn(Cc2ccccc2)c2ccc(-c3ccc(OC(F)(F)F)cc3)cc12` reads “inactive”; that for `CC(C)CC(N(C)C)C1(c2ccc(Cl)cc2)CCC1` (stereo not given), “inactive”; that for `C[C@]12CC[C@H]3[C@@H](CCC4=CC(=O)CC[C@@H]43)[C@@H]1CC[C@@H]2OC(=O)CCc1ccccc1`, “inactive”.
Regarding `CC(C)(C)NCC(O)c1cc(Cl)c(N)c(Cl)c1` (stereo not given), the Potency result was “inactive”.
The result for `CC(=O)[C@H]1CC[C@H]2[C@@H]3CC[C@H]4C[C@](C)(O)CC[C@]4(C)[C@H]3CC[C@]12C` reads “inactive”; that for `O=c1[nH]c2ccccc2n1CCCN1CCC(n2c(=O)[nH]c3cc(Cl)ccc32)CC1`, “inactive”; that for `C=CCN1CC[C@]23c4c5ccc(O)c4O[C@H]2C(=O)CC[C@@]3(O)[C@H]1C5`, “inactive”.
The entry for `CC(=O)[C@H]1CC[C@H]2[C@@H]3CC[C@H]4C[C@H](O)CC[C@]4(C)[C@H]3C(=O)C[C@]12C` is “inactive”; for `C#CCN(C)[C@H](C)Cc1ccccc1` it is “inactive”.
As to `CCC(COC(=O)c1cc(OC)c(OC)c(OC)c1)(c1ccccc1)N(C)C` (stereo not given), the Potency result is “inactive”.
The result for `NCCc1cc(O)c(O)cc1O` reads “inactive”.

The record behind these values is PubChem BioAssay (NCATS).
